# HCMV inh = human cytomegalovirus inhibition; activity change, negative = inhibition, % at 57.5 µM; HFF cells, HCMV-luciferase reporter, 72 h; active compounds read low; actives 4.5% (n = 410,000); in the data active = activity change below about -60%; inconclusive = no clear call, values can overlap the other calls; inactive = above about -39%
#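 Cell-based, HFFs, 1000 cells/well, 16 h 37C; cpds in DMSO + HCMV-luc, MOI 1 PFU/cell; 72 h 37C; OneGlo luminescence after 5 min RT; norm. to buffer vs Salinomycin 10uM.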
# Pf growth 48h = inhibits P. falciparum growth in the first generation, 48 h. P. falciparum luciferase growth in erythrocytes, 48 h. Potency, µM (titrated, usually from 28.7 µM), usual class: inhibitors. actives 5.9% (n = 310,000)
#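 First compound was added to culture medium, then infected red cells at 0.1% parasitemia and 2% hematocrit (final). After incubation at 37 C under 5% CO2, luciferase detection reagent was dispensed and light output recorded.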
# FBPA Giardia inh = inhibitors of Giardia lamblia fructose-1,6-bisphosphate aldolase. actives 0.71% (n = 290,000). purified Giardia FBPA. A8B2U2. Potency, µM (series often up to 59.6 µM), actives largely listed as inhibitors; also: nearly all actives have a fitted effect of over 55% in size
# Target sequence (A8B2U2 whole entry, looked up): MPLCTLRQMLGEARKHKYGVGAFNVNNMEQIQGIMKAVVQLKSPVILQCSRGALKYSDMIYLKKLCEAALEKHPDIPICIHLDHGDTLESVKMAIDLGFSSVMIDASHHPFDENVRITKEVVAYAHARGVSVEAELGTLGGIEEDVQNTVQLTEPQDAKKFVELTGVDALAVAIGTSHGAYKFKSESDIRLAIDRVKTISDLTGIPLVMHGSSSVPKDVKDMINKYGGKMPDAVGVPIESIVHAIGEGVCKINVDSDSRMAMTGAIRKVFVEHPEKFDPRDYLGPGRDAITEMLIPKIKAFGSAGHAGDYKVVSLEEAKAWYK
#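 40 nM FBPA preincubated 10 min at RT with compound (up to 57.5 uM final), then substrate plus GAPDH/TPI/NAD/arsenate coupling and diaphorase/resazurin added. Fluorescence read after 20 min at RT, 525/598 nm.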
# Pf growth 96h = P. falciparum growth inhibition at 96 hour, primary screen for plastid delayed-death inhibitors | actives 6.9% (n = 320,000) | Potency, µM (series often up to 28.7 µM), hits mostly inhibitors | P. falciparum luciferase reporter growth, 96 h
#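 Delayed-death screen, second-generation endpoint: infected erythrocytes, 2% hematocrit, 0.05% parasitemia final; 96 hours at 37 C, 5% CO2; luciferase detection reagent; luminescence decrease equals reduced growth.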
# Sm TGR inh = inhibitors of Schistosoma mansoni thioredoxin glutathione reductase | purified TGR, DTNB reduction, TNB absorbance 405 nm | Potency, µM (top dose mostly 114 µM), actives largely listed as inhibitors | actives 3% (n = 360,000) | AID 485364; also: nearly all actives have a fitted effect of over 60% in size
#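 Kinetic colorimetric format: TGR-catalysed, NADPH-driven DTNB reduction monitored via TNB absorbance. Enzyme dispensed at 20 nM; compound exposure 15 min at room temperature before reaction start.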
# Hits are given with their value; - = inactive; ? = inconclusive; . = no result given; [ ] = dose if it differs, or a comment. Only some compounds are listed: those with a hit (about 14% of all), similar ones and a draw of the others. Unless noted, calls follow the shape of the dose curve; as a rule, active = well fitted curve in the direction sought with a large enough effect; inconclusive = small, poorly fitted or top-dose-only effect, or another doubt; inactive = no such curve, though single readings can be large; an effect the other way counts as inactive or inconclusive.
SMILES,HCMV inh,Pf growth 48h,FBPA Giardia inh,Pf growth 96h,Sm TGR inh
O=C(COc1cccc2ccccc12)N/N=C/C=C/c1ccccc1,-62.0,-,-,-,-
CCCCCCCC1=Cc2ccccc2C(C(C(C)=O)C(=O)OC)N1C(=O)OC (centres undefined),.,.,-[12.9 µM],.,.
COc1ccccc1N1CCN(CC(=O)NC(=O)NCc2ccccc2)CC1,-,.,.,.,.
COc1ccccc1-c1nc(SCC(=O)Nc2ccc(C)c(C)c2)n[nH]1,-,.,.,.,-
CCCCOc1ccc(C2OC34CCCCC3C(C#N)(C#N)C2(C#N)C(=N)O4)cc1 (centres undefined),.,-,?,.,?
CC(C)N1CCc2c(sc(NC(=O)c3ccc4ccccc4c3)c2C(N)=O)C1,-,10.4µM,.,9.28µM,-
COC/C=C/C1=CC2=CC(=O)C(C)(OC(=O)c3cnc4ccccc4n3)C(=O)C2=CN1c1cccc(C#N)c1 (centres undefined),.,.,-[12.9 µM],.,.
Cc1ccc(-c2nn(-c3ccccc3)cc2CSC(=N)N)cc1,-,?,-,1.7µM,-
N=c1c2c(n(Cc3ccc(Cl)c(Cl)c3)c3c1CCC3)CCCC2,-86,0.15µM,-,-,-
COc1ccc2c(c1)C(C)=CC(C)(C)N2S(=O)(=O)c1ccc(Br)cc1,-80,9.3µM,-,-,-
Cc1cc(C)c2nc(Nc3nc(-c4ccccc4)cc(=O)[nH]3)nc(C)c2c1,-,1.65µM,-,3.7µM,-
CN(/C(=N/S(=O)(=O)c1cccs1)c1ccccc1)c1ccccc1,-,-,-,-,-
CCN=c1scc(C)n1/N=C/c1ccc(O)c(O)c1O,-,?,?,7.38µM,20µM
C=C1CCC(O)C/C1=C/C=C1\CCC[C@@]2(C)C(C(C)/C=C/C(C)C(C)C)CC[C@@H]12 (some centres undefined),.,.,-,.,.
COCCCNc1ncnc2c1nnn2C,-,.,.,.,-
O=C(CNCC1CCCO1)Nc1ccc(N2CCCCCC2)cc1 (centres undefined),-,-,?,0.262µM,-
CCc1ccc(CCC(=O)Nc2nc(CC(C)=O)ns2)o1,-,?,-,-,39.8µM
CCOCCCNC(=O)/C(C#N)=C/c1ccc(C)o1,-,-,-,-,39.8µM
CCN(CC)CC(C)CNC(=O)CN1C(=O)CSc2ccc(S(=O)(=O)N3CCOCC3)cc21 (centres undefined),-,-,-,13.1µM,-
Cc1ccc(S(=O)(=O)N2CCC3(CC2)OCCN3S(=O)(=O)c2c(C)cc(C)cc2C)cc1,-,10µM,.,?,-
CSc1nnc2c3c4c(sc3c(=O)n(-c3ccccc3)n12)CC(C)(C)OC4,-,0.738µM,-,.,-
Cc1ccc(-c2nc(NCCN(C)C)c3ccccc3n2)cc1,-,?,-,-,-
COc1ccc(NC(=O)C2Cc3c(-c4cccc(C(N)=O)c4)ccnc3O2)cc1 (centres undefined),-,.,.,.,.
COc1ccc2c(c1)[C@@H](NCc1nccs1)[C@H](C)[C@@H](c1ccccc1)N2C(=O)NC(C)C,-,.,.,.,.
O=C(NC1CCCCC1)c1cc(C2CC2)nn1-c1ccccc1,-,?,.,-,?
SMILES,HCMV inh,Pf growth 48h,FBPA Giardia inh,Pf growth 96h,Sm TGR inh
COc1ccc(C2CCCCC2SCC(=O)O)cc1OC (centres undefined),-,.,.,.,.
CC(C)(C)OC(=O)N1CCC(NC(=O)c2nc[nH]c2C(=O)NC2CCN(C(=O)OC(C)(C)C)CC2)CC1,-,3.7µM,.,3.7µM,-
CCn1cc(C(=O)NCc2cccc(C(F)(F)F)c2)c(=O)c2ccc(C)nc21,-69,-,-,-,-
COc1cccc(Cl)c1NC(=O)N1CCc2c([nH]c3ccccc23)C1C(F)(F)F (centres undefined),?,?,-,?,-
CCOC(=O)C1=C[C@@H](C(C)(C)C)N(S(=O)(=O)c2ccc(C)cc2)[C@H]1c1ccc(Cl)c(Cl)c1,-88,.,.,.,.
Cc1ccc(C)c(NC(=O)CSc2n[nH]c(-c3ccncc3)n2)c1,-,-,-,.,-
CN(C)c1nc(N)nc(/C(C#N)=C/C2CC3C=CC2C3)n1 (centres undefined),-,?,?,-,40µM
CCc1ccc(Nc2nnc(SCC(=O)N(C)C3CCS(=O)(=O)C3)s2)cc1 (centres undefined),-,9.28µM,-,?,-
CC(C)N1CCc2c(sc(NC(=O)c3ccco3)c2C(N)=O)C1,-76.1,0.465µM,-,?,50.1µM
Nc1nc2c(ncn2C2CCCC2)c(=O)[nH]1,-,.,.,.,.
Cc1cc(F)ccc1C(O)c1ncc(-c2cccc3ccccc23)[nH]1 (centres undefined),-,.,.,.,.
C[n+]1ccc(/C=C/c2c[nH]c3ccc(F)cc23)cc1,-97,0.37µM,?,?,-
